# HTR5A ag – HTR5A agonists in luminescence cell assay, primary screen, counter-screen for OPRM1-OPRD1 heterodimer agonist project, full-deck HTS; 5-hydroxytryptamine receptor 5A (Homo sapiens), P47898; cell-based; activation, % at 9.3 µM; actives 0.61% (n = 340,000); in the data active = activation mostly above about 9.5%, no sharp cut-off; inactive = mostly below about 7.6%;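 also: 0% = cells with vehicle only and 100% = reference agonist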
# HTR5A inv ctr – HTR5A inverse agonists in luminescence cell assay, primary screen, counter-screen for OPRM1-OPRD1 heterodimer inverse agonist project, full-deck HTS; AID 504634, 2011; 5-hydroxytryptamine receptor 5A (Homo sapiens), P47898; actives 0.083% (n = 340,000); inhibition, % at 9.3 µM; HTR5A cell line, inverse agonism; in the data active = inhibition mostly above about 23%, no sharp cut-off; inactive = mostly below about 18%;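 also: 0% = cells with DMSO and 100% = no-cell wells with DMSO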
# MOR-DOR ag – agonists of OPRM1-OPRD1 heterodimerization, primary screen, cell-based, luminescence. Mu-type opioid receptor (Homo sapiens) + Delta-type opioid receptor (Homo sapiens), …. cells. activation, % at 9.3 µM. actives 0.3% (n = 340,000). AID 504326, 2011; in the data active = activation above about 18%;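 also: 0% = vehicle-treated cells and 100% = reference agonist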
# Target sequence (P35372 whole entry, looked up): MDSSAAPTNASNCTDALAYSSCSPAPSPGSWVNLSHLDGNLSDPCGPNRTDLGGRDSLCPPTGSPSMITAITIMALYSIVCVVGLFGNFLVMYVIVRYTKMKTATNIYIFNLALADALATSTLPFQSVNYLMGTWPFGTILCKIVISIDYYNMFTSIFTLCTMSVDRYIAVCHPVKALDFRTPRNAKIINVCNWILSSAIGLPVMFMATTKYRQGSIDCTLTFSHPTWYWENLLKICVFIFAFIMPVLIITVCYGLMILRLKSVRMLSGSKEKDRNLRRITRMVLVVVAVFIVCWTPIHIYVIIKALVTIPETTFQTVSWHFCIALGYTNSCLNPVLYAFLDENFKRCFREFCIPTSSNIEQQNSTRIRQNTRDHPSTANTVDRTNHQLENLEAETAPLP
# Target sequence (P41143 whole entry, looked up): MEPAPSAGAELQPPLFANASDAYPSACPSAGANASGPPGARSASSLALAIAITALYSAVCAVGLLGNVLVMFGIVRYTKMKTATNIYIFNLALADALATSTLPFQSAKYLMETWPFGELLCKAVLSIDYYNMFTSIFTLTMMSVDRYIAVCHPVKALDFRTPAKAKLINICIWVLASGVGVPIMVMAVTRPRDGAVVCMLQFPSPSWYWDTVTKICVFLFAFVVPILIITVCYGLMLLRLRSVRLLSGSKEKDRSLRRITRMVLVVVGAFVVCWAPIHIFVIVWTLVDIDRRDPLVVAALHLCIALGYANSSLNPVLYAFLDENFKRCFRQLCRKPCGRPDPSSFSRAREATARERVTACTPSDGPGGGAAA
# MOR-DOR inv ag – inverse agonists of MOR-DOR heterodimerization, primary screen, cell-based, luminescence; inhibition, % at 9.3 µM; Mu-type opioid receptor (Homo sapiens) + Delta-type opioid receptor (Homo sapiens), …; actives 0.21% (n = 340,000); AID 504357, 2011; cell-based MOR-DOR heterodimer luminescence, inverse agonism; in the data active = inhibition above about 22%, passing the limit was not always enough;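 also: 0% = cells with DMSO and 100% = wells without cells with DMSO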
# * hit, by the source's call. An excerpt weighted towards active compounds, which were near 1.1% of everything screened.
SMILES,HTR5A ag,HTR5A inv ctr,MOR-DOR ag,MOR-DOR inv ag
c1ccc(Nc2nc(N3CCCC3)nc(N3CCCC3)n2)cc1,13*,20,2,-8
O=C1Nc2ccccc2C1=Nc1ccc(Br)cc1,-5,21,-11,55*
O=C(CCCNC(=O)c1ccc(Cl)cc1)NCc1ccccc1Cl,-4,14,-1,4
C#CCOCCOCCOCCNc1nc(N2CCN(C(=O)[C@H](CCC(=O)O)n3cc([C@@H](N)[C@H](C)CC)nn3)CC2)nc(N2CCN(C(=O)[C@H](CCC(=O)O)n3cc([C@@H](N)CC(N)=O)nn3)CC2)n1,-3,12,-1,4
CC1CCN(CCCn2c(=S)[nH]c3c(sc4ccccc43)c2=O)CC1,-1,4,-2,12
Cc1nnc(NC(=O)c2ccc(S(=O)(=O)N(C)Cc3ccccc3)cc2)o1,-4,8,-3,16
CCOC(=O)c1c(NC(=O)CSc2ncn[nH]2)sc(C(C)=O)c1C,5,-13,-4,21
O=C(NCc1ccc2c(c1)OCO2)C1CC(=O)N(CCc2ccccc2)C1 (centres undefined),-3,8,-1,9
c1cc2c(cc1C1CCCCC1)c1c3n2CCCNC3CCC1 (centres undefined),9,-41,15,-86
COc1ccc(NC(=O)N2CCCC(c3nc(-c4ccc(C(C)C)cc4)no3)C2)cc1 (centres undefined),12*,-39,7,-38
COc1ccc(CN2C(=O)C(C)Nc3ncnc(N4CCN(c5ccccc5)CC4)c32)cc1 (centres undefined),-13,42*,-11,50*
CC(C)[C@H](NC(=O)c1ccccc1)C(=O)OCC(=O)Nc1ccc(S(=O)(=O)N2CCOCC2)cc1,3,-11,-4,17
O=C(CCc1ccccc1)NC(NC(=S)Nc1ccc(Cl)cc1)C(Cl)(Cl)Cl (centres undefined),12*,-11,17,-94
COc1ccc(OC)c(NS(=O)(=O)c2ccc3c(c2)C(C)(C)C(=O)N3C)c1,-2,6,1,-3
Cc1ccc(NC(=O)c2ccc(NC(=O)c3ccccc3)cc2)cc1C,13*,-2,5,-24
CC(C)n1c(N2CCN(C(=O)NCc3ccccc3)CC2)nc2ccccc21,10*,-34,-2,9
CCCCSc1ccc(NC(=O)c2cccnc2)cc1,12*,-12,0,-2
O=C(NNC(=O)c1ccccc1[N+](=O)[O-])c1cccs1,3,-8,-3,15
CC(C)Oc1ccc(CNC(=O)Cn2ccc3cc(S(=O)(=O)N4CCCC4)ccc32)cc1,8.3*,-31,-1,4
O=c1c2c(n3cnnc3n1-c1ccccc1)-c1ccccc1CC21CCCC1,13*,-7,-4,18
CCn1c(=O)c([N+](=O)[O-])c(NCCN(C)C)c2ccccc21,7,5,1,-3
O=C(Nc1ccc(Cl)c(S(=O)(=O)N2CCOCC2)c1)c1ccc(Cl)nc1,4,-11,2,-11
O=C(NCCN1CCCCC1)c1cc(COc2c(F)cccc2F)on1,-1,5,-1,4
COc1cccc(OCc2cc(C3Nc4ccccc4C(=O)N3Cc3ccco3)ccc2OC)c1 (centres undefined),1,-1,-2,10
Cc1ccc2[nH]cc(CCNC(=O)c3ccc4c(c3)OCO4)c2c1,-1,4,-1,3
SMILES,HTR5A ag,HTR5A inv ctr,MOR-DOR ag,MOR-DOR inv ag
CCc1c(C)nc2ncnn2c1N1CCCC(C(=O)NCc2ccc3c(c2)OCO3)C1 (centres undefined),0,-29,-2,10
Cc1c(C(=O)OC2CCCC2)[nH]c2c1C(=O)CC(c1ccco1)C2 (centres undefined),10*,-28,1,-6
COc1cc2c(cc1OC)C(c1ccc(-c3ccc(Cl)c(Cl)c3)o1)=NCC2,11*,-3,4,-20
Cc1ccc(N=C2C(=O)Nc3ccc(Br)cc32)cc1,-2,6,-5,24
OCCN=C1CCCc2c1[nH]c1ccc(Cl)cc21,13*,-7,3,-15
CC(=O)c1ccc(N2CCN(c3ncccn3)CC2)cc1,2,-5,-3,13
Cc1ccc(NC(=O)CSCC(=O)N(C)CC(=O)Nc2ccccc2C(F)(F)F)cc1,11,-28,0,3
Cc1ccc(NC(=O)CSc2nnc(C3CC3)n2CC2CCCO2)cc1C (centres undefined),1,-24,-2,14
O=C(N/N=C/c1cc(Cl)ccc1O)c1ccccc1Br,12*,-35,5,-35
Cc1ccc(CN2C(=O)C(Cc3ccccc3)Nc3ncnc(N4CCN(c5ccccc5)CC4)c32)cc1 (centres undefined),-22,55*,-9,51*
COc1ccc(NC(=O)C(=O)NCCCO)cc1Cl,-3,9,-3,13
CCc1ccc(OCC(=O)Nc2ccc(S(=O)(=O)Nc3cc(C)on3)cc2)c(Br)c1,2,-6,-1,3
Nc1cc(S(=O)(=O)C(F)(F)F)ccc1C(=O)O,12*,-44,0,0
CC1C(=O)N2CCCc3cc(S(=O)(=O)N(C)CCC#N)cc1c32 (centres undefined),0,-1,-2,12
O=C(CNC(=O)c1ccco1)NCC(=O)OCC(=O)c1ccc(Cl)c([N+](=O)[O-])c1,-10,43*,-18,94*
COc1ccccc1-c1ccc(SCc2ccc(F)cc2)nn1,9.5*,-26,0,-2
O=C(COc1ccc(Cl)cc1Br)Nc1cccc(S(=O)(=O)N2CCCC2)c1,14*,-8,4,-17
Cc1cc(C)n(C(=O)/C(C#N)=N\Nc2ccccc2[N+](=O)[O-])n1,8,-1,1,-6
COCC(C)n1c(C)cc(C(=O)COC(=O)c2c(C)nn(-c3ccccc3)c2C)c1C (centres undefined),10*,-23,3,-15
Cc1ccc(N2C(=O)CC(Cc3ccc(Cl)cc3)C2=O)cc1 (centres undefined),2,-6,-2,7
Cc1c(NC(=O)/C(C#N)=C/c2ccc(-c3ccccc3Cl)o2)c(=O)n(-c2ccccc2)n1C,12*,-44,3,-15
CCCOc1ccc(-c2c(C(=O)N/N=C/c3ccc(C)o3)nnn2-c2nonc2N)cc1,9.8*,-37,19*,-101
COc1ccc2c(c1)[nH]c1c(Cl)ncnc12,12*,9,2,-11
COCCn1c(N)c(C(=O)NS(=O)(=O)c2ccc(C)cc2)c(=O)[nH]c1=O,11*,-29,-1,5
O=C(COc1ccccc1)Nc1ccc(CSc2ccccc2)cc1,12*,1,10,-56
COc1ccc(CC(=O)Nc2cccc(-c3nnc(-c4cccc(C)c4)o3)c2)cc1OC,-11,-26,1,-4
COC(=O)CCC(=O)c1oc2ccc(Br)cc2c1N,12*,-26,-3,13
COC(=O)c1cn(NC(=O)c2cccc(F)c2)c(=O)c2ccccc12,-1,-13,-1,5

# Assay outcomes (PubChem)
